The test system of one test is MCC-13. The test is described as follows: qHTS assay to identify novel small-molecules to repurpose for Merkel cell carcinoma treatment (AID 1296009). Note: nearly all actives have a fitted effect of over 60% in size. The note with it: MCC and control cell lines, CellTiter-Glo viability, 72 h; series mostly up to 46 µM. Put shortly:
(§1)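 Dose-response viability screen; 72 hr exposure at 37 degree celsius; CellTiter-Glo added, 10 min room temperature, luminescence read; RLUs scaled between no-cell and DMSO wells.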

A further test deals with MCC-26. The test is described as above. The note with it: MCC and control cell lines, CellTiter-Glo viability, 72 h; series mostly up to 46 µM. The procedure, abridged: as §1
A general note: ATP-based viability assays read luminescence as a measure of living cells.

The test system of another test is MKL-1. Described as above. The note with it: MCC and control cell lines, CellTiter-Glo viability, 72 h; series mostly up to 46 µM. Put shortly: as §1
Another test concerns MKL-2. Described as above. The note with it: MCC and control cell lines, CellTiter-Glo viability, 72 h; series mostly up to 46 µM. The procedure, abridged:
as §1

Another test deals with UISO. The test is described as above. The note with it: MCC and control cell lines, CellTiter-Glo viability, 72 h; series mostly up to 46 µM. The procedure, abridged: as §1
The test system of a further test is WaGa. Described as above. The note with it: MCC and control cell lines, CellTiter-Glo viability, 72 h; series mostly up to 46 µM. The procedure, abridged:
as §1

In the next test the test system is C33A. The test is described as follows: Primary qHTS to identify gynecologic anti-cancer compounds using libraries of approved drugs and bioactive compounds (AID 1345084). Note: nearly all actives have a fitted effect of over 55% in size. The note with it: Gynecologic cancer cell panel viability, ATPlite luminescence, 48 h; series mostly up to 57.5 µM. Put shortly:
(§2)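 Cytotoxicity screen measuring ATP content by luciferase luminescence. Each compound is applied at five concentrations for 48 h at 37 C with 5% CO2.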
For orientation: qHTS replaces the single test concentration by a dilution series.

The next test has as its system CASKI. The description is as above. The note with it: Gynecologic cancer cell panel viability, ATPlite luminescence, 48 h; series mostly up to 57.5 µM. The procedure, abridged: as §2
The subject of another test is Es-2. The test is described as above. The note with it: Gynecologic cancer cell panel viability, ATPlite luminescence, 48 h; series mostly up to 57.5 µM. Put shortly:
as §2

Another test relates to HeLa. The test is described as above. The note with it: Gynecologic cancer cell panel viability, ATPlite luminescence, 48 h; series mostly up to 57.5 µM. The procedure, abridged: as §2
The subject of a further test is Hek293T. The test is described as above. The note with it: Gynecologic cancer cell panel viability, ATPlite luminescence, 48 h, control line for the selectivity index; series mostly up to 57.5 µM. Put shortly:
as §2

For the next test, the system named is JEG-3. The description is as above. The note with it: Gynecologic cancer cell panel viability, ATPlite luminescence, 48 h; series mostly up to 57.5 µM. The procedure, abridged: as §2
A further test relates to OV90. Described as above. The note with it: Gynecologic cancer cell panel viability, ATPlite luminescence, 48 h; series mostly up to 57.5 µM. The procedure, abridged: as §2
The next test relates to PA-1. The description is as above. The note with it: Gynecologic cancer cell panel viability, ATPlite luminescence, 48 h; series mostly up to 57.5 µM. Put shortly: as §2
The subject of the next test is Tov-21-G. The description is as above. The note with it: Gynecologic cancer cell panel viability, ATPlite luminescence, 48 h; series mostly up to 57.5 µM. The procedure, abridged: as §2
Another test concerns Tov112D. The description is as above. The note with it: Gynecologic cancer cell panel viability, ATPlite luminescence, 48 h; series mostly up to 57.5 µM. Put shortly:
as §2

The next test has as its system SKOV3. The test is described as above. The note with it: Gynecologic cancer cell panel viability, ATPlite luminescence, 48 h; series mostly up to 57.5 µM. The procedure, abridged: as §2
A further test concerns CAOV3. Described as above. The note with it: Gynecologic cancer cell panel viability, ATPlite luminescence, 48 h; series mostly up to 57.5 µM. Put shortly:
as §2

Results on 14 compounds are retold here after PubChem BioAssay (NCATS).

Structures are written as SMILES. Records with an inconclusive call do not appear. The source made the active and inactive calls. Calls come from the whole dose curve; as a rule, active = well fitted curve in the direction sought with a large enough effect; inconclusive = small, poorly fitted or top-dose-only effect, or another doubt; inactive = no such curve, though single readings can be large; an effect the other way counts as inactive or inconclusive.
Potency is the fitted concentration of half-maximal effect.

As for `CC(C(=O)O)c1ccc(/C=C2\CCCCC2=O)cc1` (centres undefined), the Potency result in the test on MCC-13, in the test with MCC-26, in the test on MKL-1, with MKL-2, in the test with UISO and with WaGa was “inactive” in each case. The Potency entry in the test with C33A, in the test on CASKI, in the test on Es-2, in the test on HeLa, with Hek293T and with JEG-3 was “inactive” throughout. Further, the Potency result with OV90, in the test on PA-1, in the test with Tov-21-G and in the test on Tov112D was “inactive” each time.
With `O=C(CS(=O)Cc1ccco1)NC/C=C\COc1cc(CN2CCCCC2)ccn1` (centres undefined), the Potency result in the test on MCC-13, with MCC-26, with MKL-1, with MKL-2, with UISO and in the test on WaGa was “inactive” each time. Further, the Potency result in the test with C33A, with CASKI, in the test on Es-2, in the test with HeLa, in the test with Hek293T and in the test on JEG-3 was “inactive” each time. For the same compound, the Potency entry with OV90, in the test on PA-1, with SKOV3, in the test on Tov-21-G and with Tov112D was “inactive” each time.
As for `CC(=O)O[C@@H]1C(=O)O[C@@H]2[C@H]1OC(=O)[C@@H]2OC(C)=O`, the Potency entry in the test with MCC-13, in the test on MCC-26, with MKL-1, in the test with MKL-2, in the test with UISO and in the test on WaGa was “inactive” in each case. The Potency result in the test with C33A, with CASKI, in the test on Es-2, in the test with HeLa, with Hek293T and in the test on JEG-3 was “inactive” throughout. The Potency result in the test on OV90, in the test on PA-1, with SKOV3, with Tov-21-G and in the test on Tov112D was “inactive” throughout.
As to `O=C1c2ccccc2CCc2ccccc21`, the Potency entry with MCC-13, with MCC-26, in the test with MKL-1, in the test on MKL-2, with UISO and in the test with WaGa was “inactive” each time. The Potency entry with C33A, in the test on CASKI, with Es-2, in the test on HeLa, in the test on Hek293T and in the test on JEG-3 was “inactive” each time. The Potency entry in the test with OV90, in the test on PA-1, in the test on SKOV3, in the test on Tov-21-G and with Tov112D was “inactive” throughout.
Regarding `COc1ccc2cc(C=O)ccc2c1`, the Potency entry in the test with MCC-13, with MCC-26, with MKL-1, in the test on MKL-2, in the test on UISO and with WaGa was “inactive” throughout. The Potency entry in the test with C33A, in the test with CASKI, with Es-2, in the test on HeLa, with Hek293T and in the test with JEG-3 was “inactive” each time. Moreover, the Potency result in the test on OV90, with PA-1, in the test with SKOV3, in the test with Tov-21-G and in the test on Tov112D was “inactive” each time.
Turning to `CC1CC(=O)NN=C1c1ccc(NCC(C)(C)NCC(O)COc2cc(Cl)ccc2C#N)cc1` (centres undefined), the Potency entry in the test on MCC-13, with MCC-26, with MKL-1, with MKL-2, in the test on UISO and in the test with WaGa was “inactive” in each case. The Potency result in the test on CAOV3, in the test on CASKI, with Es-2, in the test on HeLa, in the test with Hek293T and in the test with JEG-3 was “inactive” throughout. The Potency entry with OV90, in the test with PA-1, with SKOV3, with Tov-21-G and in the test with Tov112D was “inactive” each time.
Consider `COC(=O)c1cc(Cl)ccc1NS(=O)(=O)C(F)(F)F`, for which the Potency result with MCC-13, in the test on MCC-26, in the test with MKL-1, in the test on MKL-2, in the test with UISO and in the test on WaGa was “inactive” in each case. Further, the Potency result in the test with CASKI, with Hek293T, in the test with JEG-3, in the test on OV90, in the test with PA-1 and in the test with SKOV3 was “inactive” in each case. Further, the Potency in the test with CAOV3 was 25.1 µM (active).
Regarding `CC[C@@H]([C@H](C)O)n1ncn(-c2ccc(N3CCN(c4ccc(OC[C@@H]5CO[C@@](Cn6cncn6)(c6ccc(F)cc6F)C5)cc4)CC3)cc2)c1=O`, the Potency result in the test with MCC-13, in the test with MCC-26, with MKL-1, in the test with MKL-2, in the test with UISO and in the test on WaGa was “inactive” each time. For the same compound, the Potency result with HeLa and in the test on JEG-3 was “inactive” each time. For the same compound, the Potency in the test with C33A is 11.2 µM (active); in the test with OV90, 15.8 µM (active); in the test on SKOV3, 15.8 µM (active).
As to `Cc1oc(=O)oc1COC(=O)[C@@H]1N2C(=O)[C@@H](NC(=O)[C@H](N)c3ccccc3)[C@H]2SC1(C)C`, the Potency result in the test with MCC-13, in the test with MCC-26, in the test with MKL-1, with MKL-2, in the test with UISO and in the test on WaGa was “inactive” throughout. Moreover, the Potency entry in the test on C33A, in the test with CASKI, with Es-2, in the test on HeLa, with Hek293T and in the test on JEG-3 was “inactive” throughout. Moreover, the Potency entry with OV90, in the test with PA-1, with SKOV3, in the test on Tov-21-G and in the test with Tov112D was “inactive” in each case.
For the compound `O=[N+]([O-])c1ccc(O)c2ncccc12`, the Potency in the test on MCC-13 is 11.9 µM (active); in the test with MCC-26 it was 13.3 µM (active); in the test on MKL-1 it was 3.76 µM (active); with MKL-2 it was 2.66 µM (active); in the test with UISO, 7.5 µM (active); in the test on WaGa, 7.5 µM (active). The Potency is 15.8 µM (active) with C33A and 28.2 µM (active) with Tov112D. Moreover, the Potency result in the test on HeLa and with JEG-3 was “inactive” throughout.
On to `Nc1c(NC/C=C\COc2cc(CN3CCCCC3)ccn2)c(=O)c1=O`, for which the Potency result in the test on MCC-13, with MCC-26, in the test on MKL-1, in the test with MKL-2, in the test on UISO and in the test on WaGa was “inactive” in each case. Also, the Potency entry in the test on C33A, in the test with CASKI, with Es-2, in the test with HeLa, in the test with Hek293T and with JEG-3 was “inactive” each time. The Potency result in the test on OV90, with PA-1, in the test on SKOV3, in the test with Tov-21-G and in the test on Tov112D was “inactive” each time.
On to `O=S(=O)(O)c1ccc2nc(-c3ccccc3)[nH]c2c1`, for which the Potency result in the test with MCC-13, in the test with MCC-26, with MKL-1, with MKL-2, in the test on UISO and in the test on CAOV3 was “inactive” throughout. The Potency entry with CASKI, in the test on Es-2, with HeLa, with Hek293T, in the test on JEG-3 and with OV90 was “inactive” throughout. The Potency entry in the test with PA-1, with SKOV3, in the test with Tov-21-G and with Tov112D was “inactive” in each case.
For `CC(=O)[C@H]1CC[C@H]2[C@@H]3C=CC4=CC(=O)CC[C@@]4(C)[C@@H]3CC[C@]12C`, the Potency entry in the test on MCC-13, in the test with MCC-26, in the test on MKL-1, with MKL-2, with UISO and with WaGa was “inactive” throughout. Besides, the Potency entry in the test with C33A, in the test on CASKI, with Es-2, in the test on HeLa, with Hek293T and in the test with JEG-3 was “inactive” each time. In addition, the Potency result in the test with OV90, with PA-1, in the test with SKOV3, in the test on Tov-21-G and in the test on Tov112D was “inactive” each time.
`COC(=O)C1=C(C)NC(C)=C(C(=O)OCCc2ccc(N3CCN(C(c4ccccc4)c4ccccc4)CC3)cc2)C1c1cccc([N+](=O)[O-])c1` (centres undefined): the Potency result in the test on MCC-13, with MCC-26, in the test with MKL-1, with MKL-2, with UISO and in the test on WaGa was “inactive” each time. The Potency entry in the test on C33A, with CASKI, in the test on Es-2, in the test on HeLa, in the test with Hek293T and with JEG-3 was “inactive” throughout. For the same compound, the Potency entry with OV90, with PA-1, in the test on SKOV3, in the test with Tov-21-G and in the test on Tov112D was “inactive” each time.
